± gives the standard deviation of the averaged measurements.
How the values were obtained:
Assay in all cases: phage ELISA signal ratio (GST-PRM binding over GST background); higher = stronger binding of peptide-phage to the PRM
[1] = target: PCMT1 1-227 PCMT (domain begin residue: 1, domain end residue: 227), P22061
In short: (§1)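 Approximately 48 individual clones from selection rounds 4 and 5 were tested by phage ELISA, and those scoring positive were sequenced. They came from five rounds of selecting an M13 phage library of randomized, cysteine-free, glycine-flanked hexadecapeptides on the gene-8 major coat protein against human peptide recognition domains fused to the C-terminus of glutathione S-transferase (GST) in 96-well plates. Each figure in the table is the ELISA signal on the GST-domain fusion relative to the signal on GST alone.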

[2] = target: PAF1 165-376 Paf1 (domain begin residue: 165, domain end residue: 376), Q8N7H5
In short: as §1

[3] = target: PDCD6 23-191 EF-hand_5+EF-hand_7 (domain begin residue: 23, domain end residue: 191), O75340
Chain of PDCD6 23-191 EF-hand_5+EF-hand_7 (domain begin residue: 23, domain end residue: 191), O75340 (O75340 whole entry): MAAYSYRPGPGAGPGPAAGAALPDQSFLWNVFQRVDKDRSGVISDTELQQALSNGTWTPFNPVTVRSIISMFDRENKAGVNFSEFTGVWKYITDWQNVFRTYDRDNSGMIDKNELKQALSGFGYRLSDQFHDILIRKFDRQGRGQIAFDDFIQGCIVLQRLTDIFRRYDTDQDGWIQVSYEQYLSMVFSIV
In short: as §1

[4] = target: PCNA 1-261 PCNA_N+PCNA_C (domain begin residue: 1, domain end residue: 261), P12004
Chain of PCNA 1-261 PCNA_N+PCNA_C (domain begin residue: 1, domain end residue: 261), P12004 (P12004 whole entry): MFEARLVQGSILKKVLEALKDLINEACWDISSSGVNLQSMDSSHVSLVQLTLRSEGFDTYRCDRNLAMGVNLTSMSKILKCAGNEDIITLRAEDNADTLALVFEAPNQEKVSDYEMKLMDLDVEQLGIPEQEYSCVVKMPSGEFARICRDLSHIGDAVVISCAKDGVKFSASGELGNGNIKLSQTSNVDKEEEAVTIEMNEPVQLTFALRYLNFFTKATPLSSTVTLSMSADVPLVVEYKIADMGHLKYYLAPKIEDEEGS
In short: as §1

Chain of PCMT1 1-227 PCMT (domain begin residue: 1, domain end residue: 227), P22061 (P22061 whole entry, the tested form may be a part): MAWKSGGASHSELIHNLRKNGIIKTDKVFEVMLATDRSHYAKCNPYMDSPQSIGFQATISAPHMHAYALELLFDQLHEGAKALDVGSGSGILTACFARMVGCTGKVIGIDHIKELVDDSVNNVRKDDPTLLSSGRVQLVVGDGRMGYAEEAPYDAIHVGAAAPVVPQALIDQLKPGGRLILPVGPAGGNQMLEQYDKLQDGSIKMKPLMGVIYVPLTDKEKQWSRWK

B1: unnamed (peptide)
chain: FYMWQVIDAQAYVDWI
Q: For B1, which “phage ELISA signal ratio” value [1] is on record?
A: The value was 4.8.

B2: unnamed (peptide)
chain: WDFPGWSADQMPFSQS
Q: How did the “phage ELISA signal ratio” value [2] turn out when B2 was run?
A: The value was 4.24.

B3: unnamed (peptide)
chain: MDIWDEMALSINPYMY
Q: Which “phage ELISA signal ratio” value [2] does the source give for B3 here?
A: Its value is 4.38.

B4: unnamed (peptide)
chain: VHWDPYWFLEDNFSNL
Q: B4 was tested. Which “phage ELISA signal ratio” value [1] did it give?
A: Its value is 19.9.

B5: unnamed (peptide)
chain: QQMLYGWGPMVQEMLV
Q: B5 was tested. Which “phage ELISA signal ratio” value [3] did it give?
A: Its value is 25.4.

B6: unnamed (peptide)
chain: WVEYGWQDWVTKFDQQ
Q: B6 was tested. Which “phage ELISA signal ratio” value [3] did it give?
A: Its value is 27.1.

B7: unnamed (peptide)
chain: YGWNQILLDESVFHMV
Q: B7 was tested. Which “phage ELISA signal ratio” value [3] did it give?
A: The value was 26.9.

B8: unnamed (peptide)
chain: MYGWGPLLMEMNPWQW
Q: Which “phage ELISA signal ratio” value [3] does the source give for B8 here?
A: The value was 20.8.

B9: unnamed (peptide)
chain: AQWPMDIGWAPWLLDV
Q: How did the “phage ELISA signal ratio” value [3] turn out when B9 was run?
A: Its value is 26.8.

B10: unnamed (peptide)
chain: LVGEMSRNVGWAAWVF
Q: With B10 as the binder, how does the “phage ELISA signal ratio” value [3] read?
A: Its value is 18.1.

B11: unnamed (peptide)
chain: WAPWVFMDDAPFDSMV
Q: How did the “phage ELISA signal ratio” value [3] turn out when B11 was run?
A: The value was 24.8.

B12: unnamed (peptide)
chain: GARQTLITDWLMVSSD
Q: With B12 as the binder, how does the “phage ELISA signal ratio” value [4] read?
A: Its value is 15.6.

B13: unnamed (peptide)
chain: MDMPYGWMQWVSTEPV
Q: B13 was tested. Which “phage ELISA signal ratio” value [3] did it give?
A: Its value is 25.4.

B14: unnamed (peptide)
chain: SHNWWHIIEAQEAMAW
Q: Which “phage ELISA signal ratio” value [1] does the source give for B14 here?
A: Its value is 16.

B15: unnamed (peptide)
chain: SFLPVSYGWAPWLIET
Q: B15 was tested. Which “phage ELISA signal ratio” value [3] did it give?
A: Its value is 24.1.

B16: unnamed (peptide)
chain: VSMTQSESYGWQPWVV
Q: Which “phage ELISA signal ratio” value [3] does the source give for B16 here?
A: Its value is 27.1.

B17: unnamed (peptide)
chain: HEFWALYDAMPMRSYV
Q: For B17, which “phage ELISA signal ratio” value [1] is on record?
A: Its value is 30.9.

B18: unnamed (peptide)
chain: MSVEPYMPPYGWAEWV
Q: For B18, which “phage ELISA signal ratio” value [3] is on record?
A: Its value is 22.3.

B19: unnamed (peptide)
chain: VFEPTLASYGWAHWAV
Q: For B19, which “phage ELISA signal ratio” value [3] is on record?
A: The value was 25.1.

B20: unnamed (peptide)
chain: VDYGWVWESAYTPPMQ
Q: B20 was tested. Which “phage ELISA signal ratio” value [3] did it give?
A: The value was 26.1.

B21: unnamed (peptide)
chain: IEVYSYMENMYDHPPV
Q: With B21 as the binder, how does the “phage ELISA signal ratio” value [2] read?
A: Its value is 3.73.

B22: unnamed (peptide)
chain: SELWDHWIEWNDVYQT
Q: With B22 as the binder, how does the “phage ELISA signal ratio” value [2] read?
A: Its value is 3.06.

B23: unnamed (peptide)
chain: VFYGWQDWVVPGDWDV
Q: B23 was tested. Which “phage ELISA signal ratio” value [3] did it give?
A: The value was 28 ± 2.8.

B24: unnamed (peptide)
chain: QVDMMSQLFMMADQWN
Q: Which “phage ELISA signal ratio” value [2] does the source give for B24 here?
A: The value was 4.55.

B25: unnamed (peptide)
chain: WAEWVFSDEDPPGHMV
Q: With B25 as the binder, how does the “phage ELISA signal ratio” value [3] read?
A: The value was 23.

B26: unnamed (peptide)
chain: LISGMNGWNYGWADWV
Q: How did the “phage ELISA signal ratio” value [3] turn out when B26 was run?
A: The value was 25.8.

B27: unnamed (peptide)
chain: VNYGWTPEVTWWLHEA
Q: Which “phage ELISA signal ratio” value [3] does the source give for B27 here?
A: Its value is 14.4.

B28: unnamed (peptide)
chain: MPQFGWEEWVLDGIHF
Q: For B28, which “phage ELISA signal ratio” value [3] is on record?
A: Its value is 20.2.

B29: unnamed (peptide)
chain: LQLEPYGWMDWTWQTA
Q: For B29, which “phage ELISA signal ratio” value [3] is on record?
A: The value was 21.9.

Reference: the supplement of paper PMC7724964
